PubChem BioAssay AID1671192 (National Center for Advancing Translational Sciences (NCATS), 2021)
Records with an inconclusive call do not appear. Values without a mark were called inactive. Calls follow the shape of the dose curve; as a rule, active = well fitted curve in the direction sought with a large enough effect; inconclusive = small, poorly fitted or top-dose-only effect, or another doubt; inactive = no such curve, though single readings can be large or run the other way.
Also: 0% is about no effect.

These compounds were tested against Polyunsaturated fatty acid lipoxygenase ALOX15 (Homo sapiens) (UniProt P16050) (assay: Counterscreen qHTS for inhibitors of human arachidonate 12S-lipoxygenase (ALOX12): ALOX15 Assay). Conditions: purified ALOX15 enzyme activity; series mostly up to 110 µM; activity change, negative = inhibition: at the top concentration.
Polyunsaturated fatty acid lipoxygenase ALOX15 (Homo sapiens), sequence (P16050 whole entry, looked up): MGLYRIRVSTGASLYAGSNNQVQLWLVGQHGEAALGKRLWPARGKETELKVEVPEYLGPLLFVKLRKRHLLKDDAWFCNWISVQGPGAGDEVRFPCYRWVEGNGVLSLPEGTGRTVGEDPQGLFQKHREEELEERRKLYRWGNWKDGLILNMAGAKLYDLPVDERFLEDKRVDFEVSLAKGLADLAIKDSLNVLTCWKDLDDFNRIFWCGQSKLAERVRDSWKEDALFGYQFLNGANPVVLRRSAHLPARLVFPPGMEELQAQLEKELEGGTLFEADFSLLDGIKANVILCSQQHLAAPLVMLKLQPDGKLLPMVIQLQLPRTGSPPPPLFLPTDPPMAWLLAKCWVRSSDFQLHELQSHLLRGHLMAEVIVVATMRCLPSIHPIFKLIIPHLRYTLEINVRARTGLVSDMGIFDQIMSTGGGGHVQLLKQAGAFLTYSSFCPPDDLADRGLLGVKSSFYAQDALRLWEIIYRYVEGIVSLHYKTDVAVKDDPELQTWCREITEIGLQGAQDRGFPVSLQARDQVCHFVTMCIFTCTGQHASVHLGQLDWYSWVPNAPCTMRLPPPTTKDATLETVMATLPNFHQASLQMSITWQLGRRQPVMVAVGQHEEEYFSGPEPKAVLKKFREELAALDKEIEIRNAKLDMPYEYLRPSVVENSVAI
Procedure, shortened: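 Xylenol orange–ferric complex formation, read as the 573 nm to 405 nm absorbance ratio, tracks product from 50 uM arachidonic acid turned over for 30 min at RT. Enzyme is 40 nM ALOX15, pH 7.5 HEPES buffer, compound-preincubated 15 min.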
For `O=C1Nc2ccccc2CN(CC2CC2)C12CCNCC2`, the “activity change, negative = inhibition” value was -9.42%. In the case of `O=C(N1CCCC1)N1CCn2c(nnc2-c2cncc(Br)c2)C1`, the “activity change, negative = inhibition” value is reported as -11.1%. With `COC[C@@H]1CCCN1c1ncnc2c1CN(C1CCNC1)C(=O)CN2C` (some centres not stated) the “activity change, negative = inhibition” value was 0.659%. In the case of `CN1CC(=O)N(C2CCCNC2)Cc2c(NCCCO)ncnc21` (configuration not stated), the “activity change, negative = inhibition” value is reported as -25.2% [at 146 µM]. `O=Cc1ccc(-c2ccc(O)cc2)cc1` was tested, and the “activity change, negative = inhibition” value was -0.934% [at 233 µM]. With `CN(C)c1ccc(CN2CCn3c(nnc3C3CCNCC3)C2)cc1` the “activity change, negative = inhibition” value was -15.9%. For `C[S+](=O)([O-])N1CCC(c2nnc3n2CCNC3)CC1`, the “activity change, negative = inhibition” value was 7.03% [at 146 µM]. `O=C1NC(=NC2CCCC2)C2(CCN(CC3CC3)C2)N1c1cccnc1` (configuration not stated) was tested, and the “activity change, negative = inhibition” value was -31.3%. In the case of `O=C1NCc2ccccc2CC12CCN(Cc1ccc(O)cc1)CC2`, the “activity change, negative = inhibition” value is reported as -10.6% [at 146 µM]. In the case of `CC(CO)Nc1ncnc2c1CN(C1CCCNC1)C(=O)CN2C` (configuration not stated), the “activity change, negative = inhibition” value is reported as -22.8% [at 146 µM]. For `O=C(c1ccc(C(F)(F)F)cc1)N1CCC2(CC1)C(=NC1CCCCC1)NC(=O)N2c1cc(F)cc(F)c1`, the “activity change, negative = inhibition” value was -17%. With `O=C1NCc2ccccc2CC12CCCN2Cc1ccsc1` (configuration not stated) the “activity change, negative = inhibition” value was -17.1% [at 146 µM]. With `CN1CCC(C(=O)N2Cc3ccccc3OC3(CCN(C(=O)N(C)C)CC3)C2)CC1` the “activity change, negative = inhibition” value was -19.9%. In the case of `CN1CCC(C(=O)N2Cc3ccccc3CC3(CCCCN3CC3CCNCC3)C2)CC1` (configuration not stated), the “activity change, negative = inhibition” value is reported as -19.6%. For `COc1ccc(C(=O)N2Cc3ccccc3CC23CCCN(C(=O)CCCN)C3)cc1` (configuration not stated), the “activity change, negative = inhibition” value was -10.5%. With `CN1CC(=O)N(C2CCCNCC2)Cc2c(NCc3cccs3)ncnc21` (configuration not stated) the “activity change, negative = inhibition” value was -19.1%. With `O=C(c1cc(C2CC2)nc2onc(C3CCNCC3)c12)N1CCCCC1` the “activity change, negative = inhibition” value was -1.94%. With `O=C(O)CCCC(=O)N1Cc2ccccc2CC2(CCCN(Cc3ccncc3)C2)C1` (configuration not stated) the “activity change, negative = inhibition” value was -23%. `O=C(O)c1cccc(-c2cncc(C(=O)O)c2)c1` was tested, and the “activity change, negative = inhibition” value was -28.7% [at 146 µM]. `O=c1[nH]c(C2CCN(Cc3ccc(-c4cccnc4)cc3)CC2)nc2ccc(F)cc12` was tested, and the “activity change, negative = inhibition” value was -8.08%. With `O=C(N1CCCC1)N1CCN(c2ccc(Cl)nn2)C(=O)C1` the “activity change, negative = inhibition” value was -13.1% [at 146 µM]. `FC(F)(F)c1ccc(N2C3CCC2CN(Cc2cccs2)C3)cc1` was tested, and the “activity change, negative = inhibition” value was -29.5% [at 146 µM]. With `O=C1NCc2ccccc2CC12CCCN2Cc1ccc(Br)cc1` (configuration not stated) the “activity change, negative = inhibition” value was -9.25%. `CNCc1ccc(F)cc1` was tested, and the “activity change, negative = inhibition” value was -9.69% [at 233 µM]. For `CCCN1CCC2(Cc3ccccc3CN(C(=O)Cc3ccc(O)cc3)C2)C1` (configuration not stated), the “activity change, negative = inhibition” value was -27.1%. In the case of `CCC(=O)N1Cc2ccccc2CC2(CCCN(CC3CCNCC3)C2)C1` (configuration not stated), the “activity change, negative = inhibition” value is reported as -9.04%. For `CC(=O)NCCC(=O)N1Cc2ccccc2CC2(CCN(CC3CCNC3)CC2)C1` (configuration not stated), the “activity change, negative = inhibition” value was 11%. `CCC(=O)N1Cc2ccccc2CC2(CCN(Cc3ccncc3)CC2)C1` was tested, and the “activity change, negative = inhibition” value was -9.79%. In the case of `O=C1Nc2ccccc2C12CCN(S(=O)(=O)c1ccccc1)C2` (configuration not stated), the “activity change, negative = inhibition” value is reported as -2.33% [at 146 µM]. With `CC(=O)NCCC(=O)N1Cc2ccccc2CC2(CCCN(CC3CCNC3)C2)C1` (configuration not stated) the “activity change, negative = inhibition” value was 3.5%. `COc1ccccc1NC1CN(C(=O)OC(C)(C)C)C1` was tested, and the “activity change, negative = inhibition” value was -12.5% [at 146 µM]. In the case of `CN1CC(=O)N(C2CCNC2)Cc2c1ncnc2N1CCC(N2CCCCC2)CC1` (configuration not stated), the “activity change, negative = inhibition” value is reported as -8.21%. `COc1ccc(N2CC3CCC(C2)N3C(=O)c2ccc3c(c2)OCO3)cc1` was tested, and the “activity change, negative = inhibition” value was -8.37%. With `O=C(O)CCC(=O)N1Cc2ccccc2CC2(CCCN2Cc2ccccc2)C1` (configuration not stated) the “activity change, negative = inhibition” value was -22.9%. With `Nc1ccc(CN2CCCC3(Cc4ccccc4CNC3=O)C2)cc1` (configuration not stated) the “activity change, negative = inhibition” value was 5.49% [at 146 µM]. In the case of `COCCCNC(=O)c1cc(C2CC2)nc2c1c(C1CCCN1)nn2-c1ccccc1` (configuration not stated), the “activity change, negative = inhibition” value is reported as 0.477%. `CN1CC(=O)N(c2cccc(F)c2)Cc2c1ncnc2N1CCC(F)CC1` was tested, and the “activity change, negative = inhibition” value was -12.8%.
